High-throughput results: PubChem BioAssay, National Center for Advancing Translational Sciences (NCATS)
Compounds with a hit are over-represented: about 19% of the library has one in this group of screens.
Cycloheximide cs: Cycloheximide Counterscreen for Small Molecule Inhibitors of Shiga Toxin; cell reporter, cycloheximide protein synthesis inhibition counterscreen; max response, %; 300,000 tested, 12% active; AID 2314, 2010; in the data active means max response mostly above about 13%, no sharp cut-off; inactive means mostly below about 14%; further: read at 38.3 µM for the half of the compounds with a filed dose
AMA1 RON2 block: qHTS for Inhibitors of AMA1-RON; Towards Development of Antimalarial Drug Lead: Primary Screen; AlphaScreen AMA1-biotinylated RON2 peptide binding; Potency, µM (series often up to 58.2 µM), hits mostly inhibitors; 360,000 tested, 0.2% active; AID 720542, 2013; further: nearly all actives have a fitted effect of over 45% in size
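AMA1 (3D7) with his tag at 25 nM final met compounds first, then biotinylated RON2 peptide at 25 nM; detection used donor plus acceptor beads, 10 µg/mL apiece, read by AlphaScreen after 30 min at room temperature.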
Pf growth 96h: Primary qHTS for delayed death inhibitors of the malarial parasite plastid, 96 hour incubation. Potency, µM (top dose mostly 28.7 µM), actives largely listed as inhibitors. 320,000 tested, 6.9% active. P. falciparum luciferase reporter growth, 96 h
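Compounds incubated with erythrocytes infected by luciferase-expressing P. falciparum (2% hematocrit, 0.05% parasitemia final) for 96 hours, 37 C in 5% CO2. Growth inhibition scored as decreased luciferase luminescence.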
Pf growth 48h: Primary qHTS for delayed death inhibitors of the malarial parasite plastid, 48 hour incubation; P. falciparum luciferase growth in erythrocytes, 48 h; Potency, µM (titrated, usually from 28.7 µM), actives largely listed as inhibitors; 310,000 tested, 5.9% active; AID 504832, 2011
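Read-out is firefly luciferase luminescence from an integrated reporter in P. falciparum, so falling signal marks reduced parasite growth. Infected erythrocytes were at 2% hematocrit and 0.1% parasitemia (final) in Albumax-supplemented RPMI 1640.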
SARS PLP yeast: qHTS of Yeast-based Assay for SARS-CoV PLP; S. cerevisiae expressing SARS-CoV PLpro, growth rescue; Potency, µM (titrated, usually from 32.9 µM), hits mostly activators; 330,000 tested, 0.19% active; AID 485353, 2010; calls by dose curve; further: nearly all actives have a fitted effect of over 55% in size
Shiga inhibitor: A qHTS for Small Molecule Inhibitors of Shiga Toxin | Vero cells, Shiga toxin protein synthesis inhibition reporter | inhibition, % at 38.7 µM | 290,000 tested, 9.2% active | AID 2315, 2010; in the data active means inhibition mostly above about 28%, no sharp cut-off; inactive means mostly below about 43%
Of the large screens only hits and unclear results are named; the others gave an inactive call. Unless noted, the call rests on the fitted dose curve; in most records, active means well fitted curve in the direction sought with a large enough effect; inconclusive means small, poorly fitted or top-dose-only effect, or another doubt; inactive means no such curve, though single readings can be large; an effect the other way counts as inactive or inconclusive.

CC(=O)c1ccc(N2CCN(C(=O)CCC(=O)Nc3ccc4nc(N5CCN(C)CC5)cc(C)c4c3)CC2)cc1	Pf growth 48h 9.3µM
CCOc1ccc(C2=NNC(c3cccnc3)=Nc3ccc(OC)cc32)cc1	Pf growth 96h inconclusive, Pf growth 48h inconclusive
COc1ccccc1C1CC(c2ccc(Cl)cc2)Nc2ncnn21 (stereo unspecified)	Pf growth 48h 13µM
CCOC(=O)C1CCN(c2nnc(N3CCCC3=O)s2)CC1	Cycloheximide cs 23, Pf growth 96h 0.83µM, Shiga inhibitor 43
Cc1nc(-c2ccc3c(c2)OCCCO3)cs1	Cycloheximide cs 45, Shiga inhibitor 87
c1ccc(OCCSc2nnnn2-c2ccccc2)cc1	Cycloheximide cs 60.0, Shiga inhibitor 55.4 (no result: Pf growth 48h)
Cc1ccccc1NC(=S)NCC1CCN(C(C)c2ccccc2)C1 (stereo unspecified)	none
CCOC(=O)c1ccc(NC(=O)NCc2ccccn2)cc1	none
CCN(CC)S(=O)(=O)c1ccc(N2CCCCC2)c(NC(=O)C2CSC3(C)CCC(=O)N23)c1 (stereo unspecified)	none (no result: Cycloheximide cs, Pf growth 96h, Pf growth 48h, SARS PLP yeast, Shiga inhibitor)
COC1CCCCC1Nc1cc(C)cc(C)c1 (stereo unspecified)	Pf growth 96h 13µM (no result: Pf growth 48h)
CC(=O)c1c(O)cccc1O	none (no result: AMA1 RON2 block, Pf growth 96h, Pf growth 48h, SARS PLP yeast)
N#C/C(C(=O)Oc1ccccc1)=C1/Nc2ccccc2-c2ccccc21	Pf growth 48h inconclusive
O=c1oc2ccc3ccccc3c2cc1-c1nnc(-c2cccs2)o1	Cycloheximide cs 25.3
COc1ccc(-c2nnc(-c3cc4c(ccc5ccccc54)oc3=O)o2)cc1	none
Cc1cc(=O)oc2cc(OCC(=O)c3ccc4c(c3)NC(=O)CO4)ccc12	none
O=C(Nc1cccc(Cl)c1)Nc1ccccc1C(=O)NCc1ccco1	Cycloheximide cs 32.4, Pf growth 96h inconclusive, Shiga inhibitor 55.2 (no result: Pf growth 48h)
CCCc1cc(=O)oc2cc(C)cc(OC(C)C(=O)NCCCN3CCOCC3)c12 (stereo unspecified)	Pf growth 96h inconclusive, Pf growth 48h inconclusive
CCC(=O)N(Cc1ccco1)c1nc(C(=O)Nc2ccc(Cl)cc2)c(C)s1	Cycloheximide cs 33, Shiga inhibitor 54
CCOC(=O)c1ccc(C(=O)NNC(=O)C2CC=CCC2)cc1 (stereo unspecified)	none (no result: Cycloheximide cs, Pf growth 96h, Pf growth 48h, SARS PLP yeast, Shiga inhibitor)
COc1c(O)cc2oc(-c3ccc(O)cc3)cc(=O)c2c1O	Cycloheximide cs 13, Shiga inhibitor 51
Cc1oc2ccc(O)cc2c1C(=O)c1ccccc1	Cycloheximide cs 15
NC(=O)[C@@H]1CC2(CC(c3cccc(NC(=O)[C@@H]4CCC(=O)N4)c3)=NO2)CN1C(=O)Cc1ccc([N+](=O)[O-])cc1 (stereo partly specified)	none
COC(=O)C1=C(c2ccc(F)cc2F)C[C@@H]2CC[C@H]1N2C(=O)NCCOc1ccccc1Cl	Pf growth 96h 10.4µM, Pf growth 48h inconclusive (no result: Cycloheximide cs, Shiga inhibitor)
Cc1c(/C=N/NC(=O)CNc2ccccc2)c2ccccn2c1C(=O)c1ccc(Cl)cc1	Pf growth 96h 3.3µM, Pf growth 48h 3.3µM
CCCc1nn(C)c(C(N)=O)c1[N+](=O)[O-]	Pf growth 96h inconclusive
COCCNc1nc2cc(-c3ccccc3)sc2c(=O)n1C	none (no result: Cycloheximide cs, Pf growth 96h, Pf growth 48h, SARS PLP yeast, Shiga inhibitor)
O=C1CSc2cc(Cl)ccc2N1	none (no result: Cycloheximide cs, Pf growth 96h, Pf growth 48h, SARS PLP yeast, Shiga inhibitor)
Nc1nc(-c2cc3c(cc2Cl)OCCO3)cs1	Cycloheximide cs 40, Pf growth 96h inconclusive, Shiga inhibitor 44
O=C(COC(=O)CCc1c[nH]c2ccccc12)NC(c1ccccc1)c1ccccc1	AMA1 RON2 block inconclusive, Pf growth 96h inconclusive
CCOC(=O)c1c(C)n(C)c2ccc(OCC(O)CN(CC)CC)cc12 (stereo unspecified)	Pf growth 96h 5.9µM (no result: Pf growth 48h)
COc1ccc(C(=O)NC(Oc2ccccc2)C(Cl)(Cl)Cl)cc1 (stereo unspecified)	Pf growth 96h inconclusive
c1ccc2[nH]c(CSc3nc4ccccc4s3)nc2c1	Cycloheximide cs 44, Pf growth 48h inconclusive, Shiga inhibitor 55
COc1cccc(C(C)=C2SC(=S)NC2=O)c1	none (no result: Cycloheximide cs, Pf growth 96h, Pf growth 48h, SARS PLP yeast, Shiga inhibitor)
Cc1cccc(-c2cc(C(=O)Nc3sc(C)c(C)c3C(N)=O)c3ccccc3n2)c1	Pf growth 96h inconclusive
C#Cc1ccc([C@@H]2C=C(C(=O)N3CCN(Cc4ccccc4)CC3)O[C@H](OCC)[C@H]2CCCO)cc1	Pf growth 96h 6.6µM, Pf growth 48h inconclusive
CCOc1ccc(C(=O)NCC(=O)NCCSc2ccc(Br)cc2)cc1OCC	none (no result: Cycloheximide cs, Pf growth 96h, Pf growth 48h, SARS PLP yeast, Shiga inhibitor)
Brc1ccccc1/C=N/Nc1ccccn1	Cycloheximide cs 24, Shiga inhibitor 51
O=C(CCN1C(=O)c2ccccc2S1(=O)=O)Nc1nc2c(s1)CCCC2	Cycloheximide cs 18, Shiga inhibitor 122
O=c1c2[nH]c3ccccc3c2nc2n1CCS2	none
COCC(=O)N1CCC(n2nccc2NC(=O)c2ccccc2OC)CC1	Pf growth 48h inconclusive
Cc1ccc(NC(=O)CSc2nc(=O)n(CCCN3CCOCC3)c3c2CCCC3)cc1	Pf growth 48h 13.1µM (no result: Cycloheximide cs, Shiga inhibitor)
CCc1ccc(N(CC(=O)NCc2ccc(F)cc2)C(=O)c2csnn2)cc1	Pf growth 96h inconclusive, Pf growth 48h inconclusive
CCOc1cc(NC2CS(=O)(=O)CC2O)c(OCC)cc1NC(=O)c1ccccc1 (stereo unspecified)	none (no result: Pf growth 96h)
COC(=O)/C(=C(O)\C=C\c1ccccc1[N+](=O)[O-])c1nc2ccccc2[nH]1	none
CC1CCC(N2CCN(C(=O)c3ccccc3F)CC2)CC1 (stereo unspecified)	Pf growth 96h 12µM
Cc1cc(NCCCn2ccnc2)n2ncc(-c3ccc(Cl)cc3)c2n1	Cycloheximide cs 40, Shiga inhibitor 83
O=C(N/N=C/c1ccc([N+](=O)[O-])s1)c1ccccc1Br	Pf growth 96h 1.65µM, Pf growth 48h inconclusive
COc1cccc(OCc2nc3c4cnn(-c5ccccc5)c4ncn3n2)c1	none
Cc1ccc(NS(=O)(=O)c2cc3c4c(c2)CC(=O)N4CCC3)cc1C	Pf growth 48h 10µM
Cc1cc(C)cc(OCCCn2ccnc2)c1	Pf growth 96h 4.7µM
